Data: PubChem BioAssay (Tox21)
Unmarked numbers belong to inactive results. Activity calls are given as the source filed them. Calls follow the shape of the full dose curve.

assay: G protein-coupled receptor (GPCR) small molecule agonists, calcium flux assay: HEK293 wild type cell line counter screen (AID 1920065); details: HEK293 WT calcium flux, fluorescence, agonist mode; series mostly up to 57.6 µM; activation: at the top concentration
Procedure, shortened: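 Fluorescence intensity signals activation. After overnight (18 h) culture and a 1 h calcium dye load at 37 C, compounds are added by pin tool and the plate read at 480/540 nm for 3 min in 1 s steps.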
% is scaled to controls: 0 for no effect and ±100 for the full control effect; potency is read from the fitted curve at half-maximal effect.

Compound	Potency	activation
Nc1nc(N)c(N)c(N)n1	39.1 µM (active)	
CCOP(=S)(NC(C)C)Oc1ccccc1C(=O)OC(C)C (configuration not stated)		0.243%
COC(=O)C(C)N(C(=O)c1ccco1)c1c(C)cccc1C (configuration not stated)		-0.627%
CCCCCCCc1ccc(O)cc1		-0.192%
Nc1ccc(Cl)cc1C(=O)c1ccccc1		-2.01%
CCCN(CCC)c1c([N+](=O)[O-])cc(C(F)(F)F)cc1[N+](=O)[O-]	inactive	
CNC(=O)N(C)c1nc2ccccc2s1		-0.188%
c1ccc2c(c1)cc1ccc3cccc4ccc2c1c34		-0.0019%
CC(C)(O)c1cnn2c(-c3ccc(F)c(-c4c(F)cccc4C#N)c3)cnc2n1		5.73%
CCOc1cc(C(C)(C)C)ccc1C1COC(c2c(F)cccc2F)=N1 (configuration not stated)		2.92% [at 26.5 µM]
CC(C)C1CCC(Cc2ccc(Cl)cc2)C1(O)Cn1cncn1 (configuration not stated)		12.7%
CCCSP(=S)(OCC)Oc1ccc(Cl)cc1Cl (configuration not stated)		-0.515%
O=C(N[C@H](c1ccccc1)[C@@H]1CN2CCC1CC2)c1c(Cl)ccc(C(F)(F)F)c1Cl		0.323%
O=[N+]([O-])c1cc(C(F)(F)F)cc([N+](=O)[O-])c1Cl		0.0603%
NNC(N)=O		-0.197%
CN1CCc2cc3c(cc2C1O)OCO3 (configuration not stated)		0.0148%
Fc1ccc(Oc2ccnc3cc(Cl)cc(Cl)c23)cc1		-0.0043%
O=C1C(I)=CC(=C(c2cc(I)c(O)c(I)c2)c2ccccc2C(=O)O)C=C1I		-0.639% [at 26.5 µM]
O=NN1CCNCC1		0.143%
Oc1ccc([C@H]2CNCc3c2ccc(O)c3O)cc1O		-1.09% [at 26.5 µM]
CCC1(CC)C(=O)N=C(O)NC1=O		-0.259%
CSC(=O)c1c(C(F)F)nc(C(F)(F)F)c(C(=O)SC)c1CC(C)C		-0.425%
